From PubChem BioAssay
Shown are actives, neighbours in structure and some others; about 21% of the full set was active somewhere.
Sm TGR block: blocks Schistosoma mansoni thioredoxin glutathione reductase; Q962Y6; purified TGR, DTNB reduction, TNB absorbance 405 nm; Potency, µM (top dose mostly 114 µM), actives largely listed as inhibitors; actives 3% (n = 360,000); AID 485364; also: nearly all actives have a fitted effect of over 60% in size
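TGR 20 nM + NADPH 100 uM (dispensed conc.), cpd preinc 15 min RT; start with NADPH (500 uM addition) then DTNB (15 mM addition). Kinetic TNB absorbance, 405 nm filter. Four-parameter Hill fit across titration.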
Shiga inhibitor: inhibitors of Shiga toxin in Vero cells; actives 9.2% (n = 290,000); Vero cells, Shiga toxin protein synthesis inhibition reporter; inhibition, % at 38.7 µM; in the data active = inhibition mostly above about 28%, no sharp cut-off; inactive = mostly below about 43%
CHX counter: counter-screen for Shiga toxin inhibitors: cycloheximide protein synthesis inhibition; max response, %; AID 2314; actives 12% (n = 300,000); cell reporter, cycloheximide protein synthesis inhibition counterscreen; in the data active = max response mostly above about 13%, no sharp cut-off; inactive = mostly below about 14%; also: read at 38.3 µM for the half of the compounds with a filed dose
NS1 inh: blocks influenza NS1 protein function; Potency, µM (highest dose often 46.1 µM); actives 0.4% (n = 270,000); calls by dose curve; also: actives are rising curves; nearly all actives have a fitted effect of over 50% in size
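Growth recovery, yeast-based: influenza A NS1 expressed in S. cerevisiae causes slow growth, and suppressors are detected by OD600. The parent strain without NS1 is used as positive control.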
Pf growth 96h: inhibits malaria parasite growth, 96 h | P. falciparum luciferase reporter growth, 96 h | Potency, µM (highest dose often 28.7 µM), hits mostly inhibitors | actives 6.9% (n = 320,000)
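Plates of compound plus infected erythrocytes (2% hematocrit, 0.05% parasitemia final) incubate 96 hours, 37 C, 5% CO2. Detection reagent added; reduced luminescence from the parasites' luciferase reporter flags inhibition.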
Pf growth 48h: P. falciparum growth inhibition at 48 hours (one generation); P. falciparum luciferase growth in erythrocytes, 48 h; Potency, µM (titrated, usually from 28.7 µM), hits mostly inhibitors; actives 5.9% (n = 310,000); AID 504832
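A one-generation exposure of luciferase-tagged malaria parasites in RPMI 1640/Albumax erythrocyte culture, 37 C and 5% CO2. Inhibition is inferred from decreased luminescence after adding detection reagent.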
Numbers stand for hits; . = inactive; ? = inconclusive; / = not tested or not shown; + = active, no number. Unless noted, calls follow the shape of the dose curve; as a rule, active = well fitted curve in the direction sought with a large enough effect; inconclusive = small, poorly fitted or top-dose-only effect, or another doubt; inactive = no such curve, though single readings can be large; an effect the other way counts as inactive or inconclusive.

SMILES | Sm TGR block | Shiga inhibitor | CHX counter | NS1 inh | Pf growth 96h | Pf growth 48h
Cc1cc(O)c(C(c2cccc(F)c2)N2CCN(c3ccccc3)CC2)c(=O)n1Cc1ccco1 (stereo unspecified) | 3.2µM | / | / | / | / | /
Cc1cccc(NC(c2ccc(C)s2)c2ccc3ccc(C)nc3c2O)n1 (stereo unspecified) | 45µM | . | . | . | . | ?
O=C(CNC(=O)c1ccc(F)cc1)OCc1cc(=O)n2nc(C3CC3)sc2n1 | . | / | / | / | / | /
CC(=O)OC[C@]12CCC(C)=C[C@H]1O[C@@H]1[C@H](O)[C@@H](OC(C)=O)[C@@]2(C)[C@]12CO2 | . | . | . | . | ? | 0.0033µM
CC1=NN(C(=O)c2ccc(Br)cc2)C(O)(C(F)(F)OC(F)(F)F)C1 (stereo unspecified) | . | . | 17 | . | ? | 4.7µM
Cc1cc(NC(=O)CSc2ncc(C(=O)Nc3ccc(C)c(C)c3)c(=O)n2C)no1 | . | / | / | / | / | /
CC(=O)N1CCc2cc(CNC(=O)Nc3ccccc3C(F)(F)F)ccc21 | . | / | / | / | / | /
COc1ccc(N2C(=O)CC(C)(C)CC2=O)cc1OC | . | . | . | . | . | .
CCCCC(=O)OCc1cc(=O)n2nc(C3CCCCC3)sc2n1 | . | / | / | / | / | /
COc1ccc(N/N=C(/C(N)=O)C2=NC(C)(C)Cc3ccccc32)cc1 | . | . | . | . | ? | ?
CC1=NN(C(=O)CSCc2ccccc2)C(O)(c2ccc(Cl)cc2)C1 (stereo unspecified) | . | . | . | . | 12µM | .
COc1ccc(C2=CC(c3ccc(N(C)C)cc3)n3nnnc3N2)cc1 (stereo unspecified) | . | / | / | / | / | /
Cc1ccc(NC(=O)n2ncc3c(C)cccc32)cc1F | . | 106 | 72 | . | . | .
COc1ccc(Oc2nnc(C)c3ccccc23)cc1 | . | . | 46 | . | . | /
Cc1ccccc1/C=C/c1nc2ccccc2c(=O)[nH]1 | . | 84.2 | 44.7 | . | . | .
O=[N+]([O-])c1cc(S(=O)(=O)Nc2cccc(Cl)c2)ccc1N/N=C/c1ccc(N2CCOCC2)cc1 | . | . | . | . | ? | 1.85µM
C=C(Cl)COc1ccc2c(C)cc(=O)oc2c1 | . | + | 23.1 | . | . | .
C/C(=N\NC(=O)c1c(Cl)cnn1C)c1cccnc1 | . | 56 | 39 | . | . | .
COC(=O)c1cc(-c2cccc(OC)c2)c2c(=O)[nH]c(=O)n(C)c2n1 | . | . | . | . | . | ?
Cc1ccc(C)n1-c1cccc(S(=O)(=O)N2CCOCC2)c1 | 35.5µM | . | . | / | 13.1µM | ?
O=C(Nc1ccccc1)N1CCn2c1nc1ccccc12 | . | . | . | . | . | .
Cc1cccc(/C(N)=N/OC(=O)c2ccoc2C)c1 | . | 68 | 38 | . | . | ?
CCOC(=O)CS(=O)(=O)c1nc(-c2ccccc2)cc(C(F)(F)F)n1 | ? | . | . | . | . | .
CN(C)c1ccc(/C=C(\C#N)c2nc(-c3ccc(Cl)c(Cl)c3)cs2)cc1 | . | / | / | / | / | /
CN1CCN(CCCNC(=O)c2ccc3c(Cl)c4c(nc3c2)CCCC4)CC1 | . | . | . | . | . | ?
SMILES | Sm TGR block | Shiga inhibitor | CHX counter | NS1 inh | Pf growth 96h | Pf growth 48h
Cn1c(=O)c(C(=O)NNC(=O)c2ccccc2Br)c(O)c2ccccc21 | . | . | . | . | 2.08µM | .
O=c1[nH]c(=S)n(-c2ccccc2)c(O)c1/C=N/N1CCCCC1c1cccnc1 (stereo unspecified) | ? | . | . | . | . | .
CCOC(=O)c1c[nH]c2ccc3ccccc3c2c1=O | . | . | . | . | 4.65µM | ?
COc1cc(NC(=O)c2cc(-c3cccs3)on2)c(OC)cc1Cl | . | / | / | / | / | /
CC1=CC2=NC(=O)/C(=C/c3cccs3)C(=N)N2O1 | . | . | . | . | . | .
Cc1cc(C)cc(-n2c(C)nc3cc(C(=O)NCc4ccc(F)cc4)ccc32)c1 | . | / | / | / | / | /
COc1ccc(N2CCN(C(=O)C3CC(O)CN3S(=O)(=O)c3ccc([N+](=O)[O-])cc3)CC2)cc1 (stereo unspecified) | . | . | . | . | . | .
Cc1ccc(S(=O)(=O)N2CCN(C(=O)c3ccc(Br)o3)CC2)c(C)c1 | . | . | . | . | ? | 6.6µM
COCc1cccc(C2=CC(=O)C[C@H](c3ccc(F)cc3)C2)c1 | . | / | / | / | ? | 2.3µM
COc1cc2c(cc1OC)C(c1ccccc1N)=NCC2 | . | . | . | . | 1µM | 2.9µM
O=[N+]([O-])c1ccc(OCCCOc2cccc3cccnc23)cc1 | . | / | . | . | ? | .
CC(=O)c1ccc(OCc2cc(C(=O)N(C)Cc3ccon3)no2)cc1 | . | . | . | . | . | .
C#CCN1CCN(c2cccc(C(F)(F)F)c2)CC1 | . | . | . | / | . | .
COc1ccccc1Nc1nc(-c2cccs2)cs1 | . | 77 | 37 | . | . | .
CCC(C)c1ccccc1NC(=O)COC(=O)c1ccc2[nH]c3c(c2c1)CCCC3 (stereo unspecified) | . | . | . | . | ? | ?
C/C(=N\Nc1ccc(Cl)c(C(=O)O)c1)c1cccs1 | . | 90 | 32 | . | . | ?
Cc1cc(NS(=O)(=O)c2ccc(NC(=S)NC(=O)c3ccccc3)cc2)no1 | 50µM | . | . | . | ? | .
C/C(=N\NC(=O)c1cc2ccccc2cc1O)c1cccs1 | . | 80 | 37 | . | . | .
CCCCCCC[n+]1ccc(-c2cc[n+](CCCCCCC)cc2)cc1 | . | . | . | . | 0.33µM | 0.41µM
CCc1ccc(CNC(=O)C2CCC(=O)N(CCc3ccc(Cl)cc3)C2)nc1 (stereo unspecified) | . | . | . | . | . | .
N#C/C(=N\Nc1cccc(F)c1)C(=N)N1CCCCCC1 | . | 41 | 26 | / | ? | .
CCOC(=O)c1c(NC(=O)Cc2ccccc2)sc2c1CC(C)(C)NC2(C)C | . | . | . | . | 0.928µM | ?
COC(=O)CCC(=O)OC1(C)C(=O)C=C2C=C(C3CC3)N(C3CCCC3)C=C2C1=O (stereo unspecified) | . | . | . | . | 7.4µM | ?
Cc1nn(-c2ccccc2)c(C)c1NC(=O)COC(=O)CC(C)c1ccccc1 (stereo unspecified) | . | / | / | / | . | .
CCN1CCN(C(C)CCc2ccccc2)CC1 (stereo unspecified) | . | . | . | . | . | .
COc1ccc(Cc2nn3c(-c4ccccc4OC)nnc3s2)cc1 | . | . | . | . | ? | 9.28µM
